miR-122 sensor – miR-122 Renilla sensor signal increase in Huh7, primary screen, miR-122 inhibitor project, cell-based, single point, plate reader; activation (reporter increase), % at 12.5 µM; Huh7 miR-122 Renilla luciferase sensor, 48 h; neutral wells = 0, positive control = 100; 340,000 tested, 0.3% active;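 active = mean replicate activation score at least 90 and every replicate individually at or above 90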;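 also: higher luciferase means less miR-122 activity so hits act as miR-122 inhibitors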
RAD52 inh – RAD52 DNA annealing inhibitors, primary screen, biochemical, FRET, single point, set 2. recombinant RAD52 DNA annealing, FRET fluorescence. inhibition, % at 18.7 µM. 360,000 tested, 0.46% active;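 active = every replicate showing at least 50% inhibition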
DNA FID counter – compounds displacing fluorescent DNA intercalator, primary screen, artefact control for HCV NS3 helicase inhibitor project, biochemical, FID fluorescence; inhibition, % at 7.9 µM; DNA fluorescent intercalator displacement; 290,000 tested, 0.17% active; in the data active = inhibition above about 37%;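 also: 0% = vehicle and 100% = reference compound; higher means more ethidium bromide displaced from hairpin DNA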
RAD54 inh – inhibitors of human RAD54 branch migration, primary screen, biochemical, fluorescence, single point; AID 602329, 2012; RAD54 Holliday junction branch migration, FAM/BHQ fluorescence; 360,000 tested, 0.14% active; inhibition, % at 10.4 µM;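 active = mean normalized replicate activity at least 40 and at least half of replicates scoring 40 or more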;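 also: 0% = median of neutral control wells and 100% = median of positive control wells; inhibitors cause a drop in the FAM fluorescence signal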
NRP1-CendR mod – modulators of CendR peptide binding to NRP-1, primary screen, biochemical, fluorescence polarization, uHTS; inhibition, % at 25 µM; AID 602438, 2012; 360,000 tested, 0.85% active; FAM-RPARPAR peptide binding to NRP-1; Neuropilin-1 (Homo sapiens), O14786;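 active = inhibition or corrected inhibition above about 18%, plus a signal ratio from 0.5 to 1.5, limit read from the data, passing the limit was not always enough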
Glyco luc inh – increase of ERlucT glycosylation luciferase signal, primary screen, N-linked glycosylation inhibitor project, D54 ERlucT cells, luminescence, set 2; 360,000 tested, 0.23% active; D54 ERlucT glycosylation luciferase reporter, 24 h; percent of 100 nM tunicamycin response; reporter increase, % at 12.5 µM;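 active = mean luciferase reporter signal, scaled so untreated is 0 and the glycosylation-blocking control 100, at or above a set limit in every replicate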;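 also: luciferase carries N-glycosylation sites so blocking glycosylation raises the light; 0% = median of neutral control wells and 100% = median of 100 nM tunicamycin wells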
* = called active by the depositor; / = not tested or not shown; [ ] = remark or other dose. Hits are enriched below; roughly 1.5% of the tested compounds scored in any of these assays.

SMILES	miR-122 sensor	RAD52 inh	DNA FID counter	RAD54 inh	NRP1-CendR mod	Glyco luc inh
Cc1ccc(-c2nn(-c3ccccc3)cc2C(=O)N2CCN(c3ccccn3)CC2)cc1	/	-8.4	-13.6	/	8.6	0.8
C[C@@H]1CN([C@H](C)CO)C(=O)c2cc(NC(=O)NC3CCCCC3)ccc2O[C@H]1CN(C)Cc1ccc2c(c1)OCO2	0.6[16.7 µM]	-3.8	/	4.2	/	/
C[C@H](O)C#Cc1ccc2c(c1)O[C@@H](CN(C)CC1CC1)[C@H](C)CN([C@@H](C)CO)S2(=O)=O	-5.1[16.7 µM]	/	/	/	/	/
CC(Oc1cccc(Cl)c1)C(=O)NCc1ccc(S(N)(=O)=O)cc1 (configuration not stated)	/	-3.6	-9.2	/	30.4*	1.5
CS(=O)(=O)Nc1ccc2c(c1)[C@H]1C[C@@H](CC(=O)NCc3ccc(Cl)cc3)O[C@@H](CO)[C@H]1O2	-1.3[16.7 µM]	0.9	/	3.7	/	/
COc1cc(NC(C(=O)Nc2cccc(C(C)=O)c2)c2ccccc2)cc(OC)c1OC (configuration not stated)	/	/	-21.7	/	-3.8	27.4*
CC1Sc2ccc(S(=O)(=O)NCCc3ccc(S(N)(=O)=O)cc3)cc2NC1=O (configuration not stated)	8.2	-10.4	-7.6	-15.0	11.7	-2.2
CC(C)(C)OC(=O)N1CCC(NC(=O)c2nc[nH]c2C(=O)N2CCN(C(=O)OC(C)(C)C)CC2)CC1	/	2.8	/	-4.5	4.1	0.2
c1ccc(N=Nc2ccc3cccccc2-3)cc1	/	-14.7	/	-2.8	5.2	25.8*
Cc1cc2c(NC(=O)Nc3ccccc3)cccc2nn1	7.5	-5.4	-2.5	0.4	1.5	12.0
c1ccc(-c2nnc3n2-c2ccccc2SC3)cc1	/	-2.2	-5.3	/	5.4	-0.1
CN1c2ccc(-c3cccc(C#N)c3)cc2[C@H]2[C@H](CCN2C(=O)CC2CC2)[C@H]1CO	-4.7[16.7 µM]	/	/	4.4	/	/
Cc1ccc2c(c1)c1c(c(=O)n(-c3ccccc3C)c(=O)n1CC(=O)NCC1CCCO1)n2C (configuration not stated)	-3.2	-11.0	-29.8	-11.0	30.6*	-1.5
CC(=O)OCC(=O)C1(O)CCC2C3CC(C)C4=CC(=O)C=CC4(C)C3=CCC21C (configuration not stated)	/	-2.3	/	-2.4	18.9*	2.6
Cc1noc(C)c1S(=O)(=O)Nc1ccc2c(c1)C(=O)N([C@H](C)CO)C[C@H](C)[C@H](CN(C)S(=O)(=O)c1ccccc1)OCCCC[C@@H](C)O2	2.7[16.7 µM]	-28.1	/	-2.6	/	/
Nc1ccc2cccc(O)c2c1	-0.3	-3.1	/	-0.8	28.5*	0.6
CC(C)(C)OC(=O)[C@H](Cc1ccccc1)NC(=O)c1nc[nH]c1C(=O)N1CCNCC1	-1.5	-8.3	/	-16.9	34.2*	0.6
CC1=CC(C)[C@H](/C=N/n2c(=O)[nH]c3c([nH]c4ccc(Br)cc43)c2=O)C(C)C1 (some centres not stated)	-5.6	-27.3	-3.3	-6.7	-13.5	37.5*
C=CCOc1cccc(C(=O)N2CCCC(Nc3ccc(F)cc3)C2)c1 (configuration not stated)	-3.2	-19.2	-29.4	-15.1	-3.3	-1.3
CCCN1[C@H](C(=O)NCCOC)[C@@H](CO)[C@@H]2Cn3c(ccc(-c4ccc(C(=O)N(C)C)cc4)c3=O)[C@@H]21	/	5.0	/	-4.9	/	/
O=C(C[C@H]1C=C[C@@H](NS(=O)(=O)c2ccc(F)cc2)[C@H](CO)O1)NCc1ccc(Cl)c(Cl)c1	/	-8.2	/	-0.8	/	/
COc1ccncc1-c1csc(C(O)c2ccccc2)n1 (configuration not stated)	-1.1	-8.8	/	11.0	23.2*	-6.5
Cc1ccc(S(=O)(=O)N2CCN(C(=O)Cc3ccccc3)CC2)cc1C	/	-10.1	/	-2.8	22.8*	-0.7
Cc1noc(C)c1NC(=O)N(C)C[C@@H]1OCCCC[C@H](C)Oc2ccc(NS(=O)(=O)c3ccc(F)cc3)cc2C(=O)N([C@H](C)CO)C[C@@H]1C	1.0[16.7 µM]	4.2	/	3.1	/	/
COc1ccc(-c2csc(C(NC(C)=O)c3ccccc3)n2)cc1 (configuration not stated)	-4.2	-6.4	/	5.2	-0.9	1.2
CC(=O)Nc1ccc(S(=O)(=O)Nc2ccc3c(c2)n(C)c(=O)n3C)c(C)c1	155.7*	-7.1	-2.3	-0.6	-0.2	6.2
CN(C)S(=O)(=O)N1CCCC(C(=O)c2ccc(-c3ccccc3)c(F)c2)C1 (configuration not stated)	3.6	0.9	-8.5	/	20.0*	-2.3
Cc1ccc(C(O)CN2C3=NCCN3c3ccccc32)cc1 (configuration not stated)	-5.3	/	7.1	-2.2	56.0*	-8.3
